# Screening results: PubChem, several laboratories
# This is a sample that favours compounds with a hit; in the whole collection about 32% have one here.
# PostGolgi ctrl – growth inhibition of yeast control strain, primary screen, counter-screen for post-Golgi transport modulator project; inhibition, % at 10 µM; 5% of 98,000 active; efflux-deficient yeast background strain, growth absorbance A615, 16 h
# CYP2C9 act – human CYP2C9 activators, primary screen, biochemical, luminescence | Cytochrome P450 2C9 (Homo sapiens), P11712 | recombinant CYP2C9, luciferin-H conversion; hits give high values; factor 1 = untreated enzyme, 0 = blocked | activation factor at 5 µM | 1.4% of 96,000 active;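 active means activation factor of 2 or more for CYP2C9 at a 5 µM dose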;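 further: 0 = sulfaphenazole-blocked wells and 1 = vehicle-only wells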
# PostGolgi yeast – phenotypic screen on post-Golgi transport, primary screen; AID 739, 2007; post-Golgi transport phenotypic cell assay; inhibition, % at 10 µM; 0.9% of 98,000 active;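 further: yeast cells grown in 1536-well plates; yeast grown about 18 h at 30C before absorbance read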
# CYP2C19 act – human CYP2C19 activators, primary screen, biochemical, luminescence | recombinant CYP2C19, luciferin-H EGE luminescence; hits give high values; 0 = fully inhibited enzyme, 1 = untreated enzyme | 96,000 tested, under 10 active | Cytochrome P450 2C19 (Homo sapiens), P33261 | AID 1025, 2008 | activation factor at 5 µM;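 active means activation factor of at least 2 at 5 µM in the primary screen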;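 further: 0 = wells with 2.5 mM tranylcypromine and 1 = vehicle-only wells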
# Target sequence (P33261 whole entry, looked up): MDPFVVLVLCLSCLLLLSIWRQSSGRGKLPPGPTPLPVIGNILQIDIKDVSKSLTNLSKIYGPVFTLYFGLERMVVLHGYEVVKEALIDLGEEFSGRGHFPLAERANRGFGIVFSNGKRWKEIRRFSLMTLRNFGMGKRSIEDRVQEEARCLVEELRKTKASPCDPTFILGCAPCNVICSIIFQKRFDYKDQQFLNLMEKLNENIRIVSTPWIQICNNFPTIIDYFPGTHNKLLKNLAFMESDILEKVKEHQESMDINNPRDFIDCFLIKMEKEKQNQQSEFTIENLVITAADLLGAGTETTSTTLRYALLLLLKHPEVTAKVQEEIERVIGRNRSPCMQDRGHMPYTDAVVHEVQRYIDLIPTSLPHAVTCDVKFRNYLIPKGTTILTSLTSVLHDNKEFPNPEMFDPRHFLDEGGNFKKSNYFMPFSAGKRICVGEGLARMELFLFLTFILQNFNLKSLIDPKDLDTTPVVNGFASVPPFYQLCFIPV
# CYP2C19 inhib – blockers of cytochrome P450 2C19 activity – biochemical, luminescence, ADME assay, primary screen; P33261; CYP2C19 Supersomes, luciferin-H EGE luminescence, 30 min; inhibition, % at 5 µM; 21% of 96,000 active; AID 778, 2007;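 active means CYP2C19 inhibition above a set limit at 5 µM in the primary screen, cut at about 50% in these data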;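 further: plate controls were negative control wells for no effect and 2.5 mM tranylcypromine positive control for full effect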
# CYP2C9 inhib – blockers of cytochrome P450 2C9 activity – biochemical, luminescence, ADME assay, primary screen; P11712; CYP2C9 Supersomes, luciferin-H conversion; inhibition, % at 5 µM; 20% of 96,000 active;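 active means blocking of liver enzyme CYP2C9 beyond about 50% at 5 µM, limit read from the data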
# The depositor's hits bear a star; / = no result given. Unless noted, no stated cut-off is given here; in the data, active means inhibition above about 30%; inactive means the rest.
SMILES,PostGolgi ctrl,CYP2C9 act,PostGolgi yeast,CYP2C19 act,CYP2C19 inhib,CYP2C9 inhib
COc1ccc(C2Nc3ccccc3C(=O)N2c2ccccc2)cc1COc1ccccn1 (stereo not given),20,0.4,-4,0.7,30,59*
CCCCn1c(SCC(=O)c2ccccc2)nc2c1c(=O)[nH]c(=O)n2C,5,0.3,-8,0.6,43,70*
COc1ccc(C2C(C(C)=O)=C(O)C(=O)N2CCc2c[nH]c3ccccc23)cc1OC (stereo not given),2,0.1,-5,1,-4,89*
CC(C(=O)NCc1ccco1)n1cc(C(=O)c2ccco2)c2ccccc21 (stereo not given),2,0.7,-8,0.8,20,30
CCN(CC)S(=O)(=O)c1cccc(-c2nnc(SCc3nnc(-c4ccccc4)o3)n2C)c1,-4,0.5,4,0.1,88*,55*
Oc1cccc(C=NCc2ccccc2)c1O,15,0.7,16,1,-2,26
COC(=O)c1ccc(COc2ccc3c(C)c(C)c(=O)oc3c2)o1,6,0.8,-13,0.8,16,20
CC(=O)Nc1sc2c(c1C#N)CCCC2,9,1,8,1,-3,0
CC(C)(C)C(=O)Oc1cc(N)n(S(=O)(=O)c2ccc(F)cc2)n1,-1,0.2,-7,0.4,59*,75*
Cc1ccc(S(=O)(=O)Nc2nncs2)cc1,20,0.7,-8,1,0,27
O=c1oc2cc(O)ccc2c2ccccc12,0,2.2*,8,0.8,22,-122
O=C(CSc1nc2c(c(=O)[nH]1)CCCC2)Nc1ccc(Cl)cc1F,22,1,12,1.1,-14,5
O=C(Nc1nccs1)C(NS(=O)(=O)c1ccc(Br)s1)c1ccccc1 (stereo not given),9,0.4,10,0.6,38,62*
O=C(N/N=C(\c1ccccc1)c1cccnc1)C(O)(c1ccccc1)c1ccccc1,9,0.3,0,0.7,28,67*
CCOC(=O)c1cccc(NC(=O)CSc2nnc(C3CCCCC3)n2CC)c1,15,0.5,-2,0.7,26,46
Cc1cc(NC(=O)c2ccco2)ncc1NC(=O)CCc1ccccc1,6,0.5,-2,0.8,23,49
CCOC(=O)c1c(C)[nH]c(C)c1C(=O)CSc1nc(N)cc(=O)[nH]1,12,0.5,-19,0.8,24,50
CCOC(=O)c1ccc(-n2c(C)nc3ccccc3c2=O)cc1,3,1,10,0.7,30,-2
CCCC(c1nnnn1C1CCCCC1)N1CCN(C2CCCC2)CC1 (stereo not given),2,1,2,0.3,72*,0
COC(=O)CNC(=O)COc1ccccc1,1,0.9,10,1,-5,10
Cc1cnc(NC(=O)C2COc3ccccc3O2)s1 (stereo not given),3,0.8,10,0.3,67*,18
Cc1cccn2c(/C=N/OCc3cccc(F)c3)c(-c3ccc(Cl)cc3)nc12,6,0.9,-9,1,-1,7
CCC(NC(=O)Nc1nccs1)(C(F)(F)F)C(F)(F)F,24,0.9,-8,0.8,21,7
CCOC(=O)CSc1n[nH]c(-c2cccnc2)n1,-3,1.1,-4,1.1,-13,-14
CCN(CC)CCOC(=O)C1(c2ccc(OC)c(OC)c2)CCCC1,50*,0.7,-1,0.7,34,31
SMILES,PostGolgi ctrl,CYP2C9 act,PostGolgi yeast,CYP2C19 act,CYP2C19 inhib,CYP2C9 inhib
O=C(NCCO)c1cccc(S(=O)(=O)N2CCCCC2)c1,-1,1.1,-1,1,-3,-14
Cc1ccc(C)c(N2CCN(C(=O)CCCOc3cc(=O)n(C)c4ccccc34)CC2)c1,17,0.1,-5,0.1,94*,90*
Clc1ccc(OCc2cc(-c3ccccc3)no2)cc1Cl,4,0.3,2,1,1,69*
CCn1c(N)c(C(=O)NCc2ccc3c(c2)OCO3)sc1=S,-3,0.4,-5,0.5,51*,63*
COc1ccccc1Nc1nc(-c2cccc([N+](=O)[O-])c2)nc2ccccc12,12,0.9,-10,1,2,15
O=C(Oc1cccc2cccnc12)c1ccc2c(c1)OCCO2,5,3.3*,2,0.6,45,-231
Cc1ccc(Sc2ccc(/C=N/O)cc2[N+](=O)[O-])cc1,31*,0.4,-3,1,0,64*
Cc1onc(-c2ccccc2Cl)c1C(=O)Nc1cccc2cccnc12,33*,0.5,0,0.2,76*,46
COc1ccc(-n2c(O)c(/C=N/n3cnnc3)c3ccccc3c2=O)cc1,13,0.3,1,1.1,-7,75*
Nc1ncn(C(=O)c2ccco2)n1,-3,1,4,1.1,-7,-4
CCCOC(=O)C1=C(C)NC2=C(C(=O)CC(C)(C)C2)C1c1ccc(N(C)C)cc1 (stereo not given),7,0.2,2,0.1,85*,80*
COc1ccc(-c2nc3ccccc3c(C(=O)Nc3ccc(S(=O)(=O)Nc4cc(C)on4)cc3)c2C)cc1,-5,1.1,10,1.2,-21,-8
CS(=O)(=O)N1CCCC(C(=O)N2CCc3ccccc3C2)C1 (stereo not given),-8,1,-2,0.9,13,2
COc1ccc(S(=O)(=O)N2CCC(C(=O)NCCC3=CCCCC3)CC2)cc1C,-3,0.9,13,0.6,38,9
Cc1cc(C)nc(N(C#N)CC(=O)N(c2ccccc2)C(C)C)n1,16,0.9,-3,0.7,30,5
C/C(NCc1cccnc1)=C(\C#N)C(=O)NCc1ccccc1,21,0.8,0,0.2,82*,23
N/C(=N\O)c1ccc(NC(=O)c2ccc(Br)o2)cc1,0,1,1,0.7,32,-3
CC(C(=O)Nc1ccc(N2CCOCC2)cc1)N1C(=O)c2ccccc2C1=O (stereo not given),4,1,-7,1,-3,-1
CC(C)c1ccc(CNc2ccc(N3CCOCC3)cc2)cc1,0,1,-2,0,95*,0
Cc1ccc(S(=O)(=O)CNC(=S)c2ccc3ccccc3c2)cc1,5,0.4,9,0.4,60*,60*
COc1ccc(-c2cc(-c3ccccc3)nc(-c3ccc4c(c3)NC(=O)CO4)c2)cc1,5,0.7,-4,0.9,8,33
c1ccc2c(c1)[nH]c1c(NCC3CCCO3)ncnc12 (stereo not given),3,0.5,10,0.6,44,54*
Cc1nc2c(C(=O)NCc3ccccc3)c[nH]n2c(=O)c1Cl,-1,0.5,1,1.1,-10,53*
